# Experimental data reported in the supplement of paper PMC3334620.
# In all, about 33,000 sequences were measured (“E-score (-0.5 to 0.5)”: median about -0.0059, highest 2% from about 0.26 on). The sample holds the highest values, similar sequences and a random draw of the others, so the mix is not that of the screen.
# Target: T1, Cin5 (UniProt P40917)
# T1 sequence: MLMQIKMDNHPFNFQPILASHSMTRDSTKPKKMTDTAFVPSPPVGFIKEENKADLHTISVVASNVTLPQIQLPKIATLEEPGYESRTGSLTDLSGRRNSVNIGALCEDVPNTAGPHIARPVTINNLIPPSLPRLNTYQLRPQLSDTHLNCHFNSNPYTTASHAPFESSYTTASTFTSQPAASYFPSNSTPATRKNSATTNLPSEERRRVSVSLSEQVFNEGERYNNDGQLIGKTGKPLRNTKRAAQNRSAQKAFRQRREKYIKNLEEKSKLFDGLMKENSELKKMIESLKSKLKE
# Test: PBM E-score (8-mer binding enrichment) (E-score (-0.5 to 0.5)); higher = stronger / more preferred TF binding
# Conditions: protein concentration: 100 nM; construct: GST-full length
# Procedure: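 Universal 'all 10-mer' protein binding microarrays (Agilent AMADID 015681) probed with GST-tagged S. cerevisiae TFs (full-length or DBD) made by in vitro transcription/translation (PURExpress), about 100-200 nM. Bound TF was detected with fluorescent anti-GST. Each ungapped 8-mer (which stands for itself and its reverse complement) is scored by the PBM enrichment score (E-score), a modified Wilcoxon-Mann-Whitney statistic from -0.5 to +0.5, computed with the Universal PBM Analysis Suite. Scale: above 0.35 generally sequence-specific binding.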
row,Sequence,PBM E-score
1,CGAGATTA,0.244
2,ACCTAATA,0.246
3,GCATGATA,0.168
4,CTTAGCTC,-0.106
5,CGTGATTC,-0.0445
6,CACTCGGG,-0.117
7,CCCTGTGC,-0.18
8,TCCCAGAA,-0.129
9,CCACAGAC,-0.0305
10,CTCTGGAC,0.0765
11,ATAATACG,0.213
12,ATGATTCG,0.053
13,AAGCAGAT,0.128
14,TAAGCAGA,0.306
15,AATTGGGC,0.0334
16,GCACCGAC,-0.0796
17,AGTAAGCA,0.283
18,CTATGATC,-0.0495
19,AACATTAC,0.148
20,ATGGACGC,-0.0507
21,GAATGTAA,0.241
22,CCGCTTAG,-0.0568
23,ATATCGCA,-0.00978
24,ACGCTTAG,0.0472
25,ATTATATG,0.249

row,Sequence,PBM E-score
1,AGGTGGTA,0.0927
2,AATCACCG,0.0462
3,CTGATTAC,0.378
4,AAATTACC,0.123
5,CACATAAG,0.109
6,GCTATTAC,0.0669
7,CAAGCGAA,0.187
8,AAATACTA,0.112
9,ACTCCCGC,-0.0164
10,AATATTGG,0.154
11,CAACATAG,0.0889
12,TAGATCCA,-0.00386
13,CTTACCGA,0.0713
14,TATCTCAA,0.261
15,CAGCTCCC,-0.305
16,AATAATCA,0.257
17,GCCCAGTA,-0.0745
18,GACGTAAA,0.103
19,CGGTACTC,-0.161
20,CTTGAGCA,-0.216
21,CTTACACA,0.259
22,ACGGCGTC,-0.0496
23,AACAAATT,0.274
24,ATGTTGTG,0.151
25,ATTGGTGC,0.134

row,Sequence,PBM E-score
1,GAACCCAC,0.121
2,ATACTACA,0.285
3,GATATATA,0.266
4,AGGAATAG,0.0234
5,ATTACATC,0.31
6,AATTATCT,0.331
7,ATAGAATA,0.277
8,CCGGGTCG,-0.131
9,AATATTCG,0.19
10,CGCCAGGA,-0.0898
11,ACTATATA,0.309
12,GCTCTTAA,-0.0595
13,TCCTTACA,-0.021
14,CAGCTTAG,0.0588
15,GAAACTGA,-0.17
16,ATATATTG,0.088
17,ATCACGTC,0.186
18,GGAGCTCC,-0.164
19,CCCCCCCA,-0.464
20,ATTTCGAA,0.188
21,ATTAATCA,0.263
22,AATACATA,0.278
23,ACTCATCT,0.156
24,CAAGAATC,0.133
25,AAATATTT,0.141

row,Sequence,PBM E-score
1,AGAACAAA,0.194
2,CTAAATAA,0.0261
3,GATTACAC,0.233
4,ATTATGAA,0.258
5,GTAGGGAA,0.00147
6,CTTTAGTA,-0.00776
7,CTGATTAA,0.108
8,ATTACTTA,0.411
9,CATTACGC,0.0481
10,GCAATACA,0.274
11,TCTATTAA,0.109
12,ATTATGTG,0.345
13,GACGTCCC,-0.0301
14,CTTACAAA,0.192
15,ACTGTCGG,-0.186
16,AGTAGATA,0.306
17,ATAGGGCA,-0.0914
18,TAAATGTA,0.191
19,AGCTTATG,0.296
20,AGTTTGAA,0.0821
21,GATTCACA,0.0537
22,ATAATCAT,0.377
23,CAATCATA,0.201
24,AAGCACTC,-0.0467
25,GTGACATA,0.303

row,Sequence,PBM E-score
1,AACATGTC,0.0503
2,GTATGAGA,0.144
3,AATTATGT,0.304
4,GCTTGCCA,-0.131
5,ATCGACAT,0.0947
6,ACAGGACG,-0.133
7,ATTCGTAA,0.304
8,GCATAAGC,0.276
9,CCCACACG,0.0465
10,CATGCACA,0.156
11,ATATCATG,0.0651
12,GCTATATA,0.153
13,AAGGAAAT,0.0752
14,CTACAATA,0.137
15,AAAATGGA,0.29
16,CCTTCTTC,-0.107
17,CATGTAAA,-0.054
18,ATAAATAG,0.102
19,AACAAATG,0.0424
20,ATTATAAA,0.195
21,AGCAGCCC,-0.142
22,GGGATTAA,0.23
23,TTAATAAA,0.287
24,GTAATTAA,0.13
25,ACGCCTGC,-0.234

row,Sequence,PBM E-score
1,AATACTGG,0.129
2,GATTAAGA,0.104
3,CTCATTTC,-0.04
4,CGAGTTCA,-0.0225
5,CATGCTGA,0.181
6,CGATCGCC,0.0437
7,AACAGACT,0.138
8,TATATTAA,0.287
9,ATTACGCA,0.25
10,CATATTAC,0.287
11,CCCCCCTC,-0.465
12,CTAGCCGC,0.0223
13,CACTATAA,-0.0724
14,CATTCTGG,0.0333
15,GCAATTTA,0.137
16,GACATTAA,0.0285
17,GCAACATA,0.0111
18,CTAGTGAC,-0.0966
19,ATTGAGTA,0.262
20,CGCCTCTC,-0.34
21,AAATATCA,0.179
22,GCGGATCC,-0.0308
23,ACAATCGT,-0.0859
24,GGTTGAAA,-0.00909
25,ATTATCCA,0.122

row,Sequence,PBM E-score
1,GGGACACC,-0.238
2,CCAAATTA,0.187
3,AGCAAGGC,-0.0671
4,TAGATCAA,0.0289
5,CAGACGAC,-0.168
6,ATATTACA,0.209
7,AAATAATC,0.17
8,AAGACCAC,-0.205
9,ATTATACC,0.187
10,CCTAGGTA,-0.0942
11,CAACAGTA,0.0302
12,ATTAAATC,0.205
13,ATCATAAT,0.327
14,AGTACATG,0.118
15,GGGTAATA,0.122
16,CTATTAAC,0.115
17,CAACGCCA,-0.074
18,CCATCACG,-0.0302
19,GGCTCCAA,-0.169
20,CCCTATGA,-0.066
21,CTCTTATC,0.192
22,GGAACAAA,0.32
23,ATCTAATA,0.19
24,GGATTACA,0.19
25,GAGAACAC,0.047

row,Sequence,PBM E-score
1,AGATTACC,0.14
2,GCTAAGCA,0.0676
3,TAATAATA,0.274
4,ATGCACTA,-0.0624
5,AACACTGT,-0.0444
6,ATAAGCAG,0.33
7,GTACTAAA,0.0965
8,AAGAGAAT,0.261
9,TTCTCAAA,0.15
10,TCACCAGA,-0.144
11,AATGGCAT,0.32
12,ATTCCGAG,0.182
13,CGAGCATC,0.0462
14,CTATTAAG,-0.041
15,AGCACGAT,0.0861
16,ACTAATCC,0.125
17,AAGGGGAG,-0.252
18,ATGTATCG,0.232
19,TATATAAA,0.283
20,GTAAGCTA,0.36
21,AGTAAGCC,0.216
22,CCCTAATC,0.0683
23,CCCGTAAC,-0.0624
24,CAACAATA,0.155
25,AATATGAA,0.258

row,Sequence,PBM E-score
1,GCACTTAC,0.112
2,CCAGCGAG,-0.0473
3,ACTGGAGC,-0.253
4,GTGGAAGA,-0.192
5,CAGCTTGC,-0.0574
6,ATAAATTG,0.272
7,CTTTGCCC,-0.199
8,AACATAAC,0.223
9,AAGCAAGC,0.0852
10,CAGGAGGA,-0.315
11,ACAACATA,0.268
12,GACTCGTA,-0.2
13,ATTAATTG,0.193
14,ATAATATA,0.345
15,ACGGAAAC,-0.00025
16,CCGCGGAA,0.272
17,ACATAAAC,0.263
18,ATTATATA,0.333
19,ATTTCCTC,0.09
20,CTGCCCAG,-0.249
